Measured values as given in PubChem BioAssay (EPA / NIEHS).
Calls of active or inactive are those of the source. The calls were made as follows: active = hit-call score of the fitted dose curve at least 0.9, where 1 is the maximum; inactive = score below 0.9.

read-out: Tumor necrosis factor (Homo sapiens) (UniProt P01375); assay: BSK_LPS_TNFa: BioMAP Diversity Plus: LPS Assay for Tumour Necrosis Factor alpha (TNFa) Biomarker Activity (AID 2283085); settings: primary human HUVEC with PBMC; actives raise or lower the signal;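 as to AC50: TNFa protein level quantified by ELISA in the co-culture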
Outline: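 ELISA-based TNFa endpoint in a human endothelial–PBMC co-culture sampled 24 h post-exposure. Curves were fitted in both directions using DMSO as baseline of activity.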

Sequence of Tumor necrosis factor (Homo sapiens) (P01375 whole entry, looked up): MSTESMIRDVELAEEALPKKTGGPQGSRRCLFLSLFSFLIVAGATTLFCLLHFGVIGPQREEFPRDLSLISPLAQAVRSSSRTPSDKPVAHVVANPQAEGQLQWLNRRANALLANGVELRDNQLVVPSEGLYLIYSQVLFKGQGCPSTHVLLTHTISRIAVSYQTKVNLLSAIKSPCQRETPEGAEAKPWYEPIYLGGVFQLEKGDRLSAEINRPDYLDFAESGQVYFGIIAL
Sequence of E-selectin (Homo sapiens) (P16581 whole entry, looked up): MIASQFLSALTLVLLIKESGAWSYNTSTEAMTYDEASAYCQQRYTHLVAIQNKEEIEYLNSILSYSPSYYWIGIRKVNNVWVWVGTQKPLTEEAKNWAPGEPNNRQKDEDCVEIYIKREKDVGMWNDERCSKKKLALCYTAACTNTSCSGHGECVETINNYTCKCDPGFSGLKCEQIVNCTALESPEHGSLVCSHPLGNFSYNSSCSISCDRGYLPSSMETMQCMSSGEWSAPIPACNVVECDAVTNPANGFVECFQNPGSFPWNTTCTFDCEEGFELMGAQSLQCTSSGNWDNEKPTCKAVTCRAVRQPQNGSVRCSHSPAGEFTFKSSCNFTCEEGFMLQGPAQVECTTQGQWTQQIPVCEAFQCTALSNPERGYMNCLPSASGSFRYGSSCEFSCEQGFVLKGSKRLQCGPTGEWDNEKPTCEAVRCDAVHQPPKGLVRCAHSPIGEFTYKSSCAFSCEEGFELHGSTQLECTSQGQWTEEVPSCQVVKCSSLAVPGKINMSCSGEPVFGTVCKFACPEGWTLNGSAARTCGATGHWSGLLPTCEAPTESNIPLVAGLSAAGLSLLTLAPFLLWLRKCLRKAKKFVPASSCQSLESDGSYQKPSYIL

SMILES	AC50	outcome
O=C1C(Cl)=C(Cl)C(=O)C(Cl)=C1Cl	30.9 µM (active)	–
N#CCCCCC#N	–	inactive
CC(C)(c1cc(Cl)c(O)c(Cl)c1)c1cc(Cl)c(O)c(Cl)c1	31.4 µM (active)	–
COCC(=O)N(c1c(C)cccc1C)N1CCOC1=O	–	inactive
CC(C)CCCCCCCOP(=O)(Oc1ccccc1)Oc1ccccc1	30.4 µM (active)	–
C=CCN(CC=C)C(=O)C(Cl)Cl	–	inactive
c1ccc(Nc2ccc3ccccc3c2)cc1	–	inactive
Cc1ccc(OP(=O)(Oc2ccc(C)cc2)Oc2ccc(C)cc2)cc1 (tested in a mixture with another compound)	–	inactive
O=S(=O)(c1ccccc1)c1ccccc1	–	inactive
CC(=O)/C=C/c1ccccc1	–	inactive

read-out: Vascular cell adhesion molecule 1 (VCAM1), VCAM1 (gene 7412); assay: BSK_LPS_VCAM1: BioMAP Diversity Plus: LPS Assay for Vascular cell adhesion molecule 1 (VCAM1) Biomarker Activity (AID 2283086); settings: primary human HUVEC with PBMC; actives raise or lower the signal
Outline: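 Measured by ELISA: VCAM-1 in LPS-activated HUVEC/PBMC co-cultures 24 h after treatment. Values reflect bidirectional fitting with DMSO as baseline.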

SMILES	AC50	outcome
O=C1C(Cl)=C(Cl)C(=O)C(Cl)=C1Cl	16.2 µM (active)	–
N#CCCCCC#N	–	inactive
CC(C)(c1cc(Cl)c(O)c(Cl)c1)c1cc(Cl)c(O)c(Cl)c1	29.8 µM (active)	–
COCC(=O)N(c1c(C)cccc1C)N1CCOC1=O	–	inactive
CC(C)CCCCCCCOP(=O)(Oc1ccccc1)Oc1ccccc1	27.8 µM (active)	–
C=CCN(CC=C)C(=O)C(Cl)Cl	–	inactive
c1ccc(Nc2ccc3ccccc3c2)cc1	–	inactive
Cc1ccc(OP(=O)(Oc2ccc(C)cc2)Oc2ccc(C)cc2)cc1 (tested in a mixture with another compound)	–	inactive
O=S(=O)(c1ccccc1)c1ccccc1	–	inactive
CC(=O)/C=C/c1ccccc1	20 µM (active)	–

read-out: CD38, CD38 (gene 952); assay: BSK_SAg_CD38: BioMAP Diversity Plus: SAg Assay for CD38 Biomarker Activity (AID 2283087); settings: primary human HUVEC with PBMC; actives raise or lower the signal
Outline: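 Measures CD38 on a human endothelial/PBMC co-culture driven by SEB and TSST-1, 24 h after compound exposure, using ELISA with fluorescence detection; DMSO defines baseline for bidirectional curve fitting.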

SMILES	AC50	outcome
O=C1C(Cl)=C(Cl)C(=O)C(Cl)=C1Cl	28.5 µM (active)	–
N#CCCCCC#N	–	inactive
CC(C)(c1cc(Cl)c(O)c(Cl)c1)c1cc(Cl)c(O)c(Cl)c1	26.6 µM (active)	–
COCC(=O)N(c1c(C)cccc1C)N1CCOC1=O	–	inactive
CC(C)CCCCCCCOP(=O)(Oc1ccccc1)Oc1ccccc1	25.9 µM (active)	–
C=CCN(CC=C)C(=O)C(Cl)Cl	–	inactive
c1ccc(Nc2ccc3ccccc3c2)cc1	–	inactive
Cc1ccc(OP(=O)(Oc2ccc(C)cc2)Oc2ccc(C)cc2)cc1 (tested in a mixture with another compound)	20 µM (active)	–
O=S(=O)(c1ccccc1)c1ccccc1	–	inactive
CC(=O)/C=C/c1ccccc1	–	inactive

read-out: CD69, CD69 (gene 969); assay: BSK_SAg_CD69: BioMAP Diversity Plus: SAg Assay for CD69 Biomarker Activity (AID 2283089); settings: primary human HUVEC with PBMC; actives raise or lower the signal;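 as to AC50: cell surface CD69 protein quantified by ELISA with fluorescence detection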
Outline: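 ELISA, fluorescence read-out: CD69 on human umbilical vein endothelial cell + PBMC co-culture, 24 h post-dosing. Gain or loss of signal fitted bidirectionally against DMSO baseline.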

SMILES	AC50	outcome
O=C1C(Cl)=C(Cl)C(=O)C(Cl)=C1Cl	27.3 µM (active)	–
N#CCCCCC#N	–	inactive
CC(C)(c1cc(Cl)c(O)c(Cl)c1)c1cc(Cl)c(O)c(Cl)c1	26.3 µM (active)	–
COCC(=O)N(c1c(C)cccc1C)N1CCOC1=O	–	inactive
CC(C)CCCCCCCOP(=O)(Oc1ccccc1)Oc1ccccc1	16.7 µM (active)	–
C=CCN(CC=C)C(=O)C(Cl)Cl	–	inactive
c1ccc(Nc2ccc3ccccc3c2)cc1	–	inactive
Cc1ccc(OP(=O)(Oc2ccc(C)cc2)Oc2ccc(C)cc2)cc1 (tested in a mixture with another compound)	9.8 µM (active)	–
O=S(=O)(c1ccccc1)c1ccccc1	–	inactive
CC(=O)/C=C/c1ccccc1	–	inactive

read-out: Monocyte Chemoattractant Protein-1 (MCP1), CCL2 (gene 6347); assay: BSK_SAg_MCP1: BioMAP Diversity Plus: SAg Assay for Monocyte Chemoattractant Protein-1 (MCP1) Biomarker Activity (AID 2283090); settings: primary human HUVEC with PBMC; actives raise or lower the signal
Outline: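 Values derive from bidirectional fitting of ELISA-measured MCP1 against DMSO controls. Readings were taken 24 h after dosing human vascular endothelial cells co-cultured with peripheral blood mononuclear cells under superantigen stimulation.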

SMILES	AC50	outcome
O=C1C(Cl)=C(Cl)C(=O)C(Cl)=C1Cl	37.9 µM (active)	–
N#CCCCCC#N	–	inactive
CC(C)(c1cc(Cl)c(O)c(Cl)c1)c1cc(Cl)c(O)c(Cl)c1	31.9 µM (active)	–
COCC(=O)N(c1c(C)cccc1C)N1CCOC1=O	–	inactive
CC(C)CCCCCCCOP(=O)(Oc1ccccc1)Oc1ccccc1	20 µM (active)	–
C=CCN(CC=C)C(=O)C(Cl)Cl	–	inactive
c1ccc(Nc2ccc3ccccc3c2)cc1	–	inactive
Cc1ccc(OP(=O)(Oc2ccc(C)cc2)Oc2ccc(C)cc2)cc1 (tested in a mixture with another compound)	20 µM (active)	–
O=S(=O)(c1ccccc1)c1ccccc1	–	inactive
CC(=O)/C=C/c1ccccc1	–	inactive

read-out: E-selectin (Homo sapiens) (UniProt P16581); assay: BSK_SAg_Eselectin: BioMAP Diversity Plus: SAg Assay for Eselectin Biomarker Activity (AID 2283091); settings: primary human HUVEC with PBMC; actives raise or lower the signal
Outline: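 Endpoint values derive from bidirectional fitting relative to DMSO, using ELISA-measured E-selectin in a human vascular co-culture (umbilical vein endothelium plus PBMC) sampled 24 h after dosing.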

SMILES	AC50	outcome
O=C1C(Cl)=C(Cl)C(=O)C(Cl)=C1Cl	25.9 µM (active)	–
N#CCCCCC#N	–	inactive
CC(C)(c1cc(Cl)c(O)c(Cl)c1)c1cc(Cl)c(O)c(Cl)c1	23.5 µM (active)	–
COCC(=O)N(c1c(C)cccc1C)N1CCOC1=O	–	inactive
CC(C)CCCCCCCOP(=O)(Oc1ccccc1)Oc1ccccc1	24.4 µM (active)	–
C=CCN(CC=C)C(=O)C(Cl)Cl	–	inactive
c1ccc(Nc2ccc3ccccc3c2)cc1	–	inactive
Cc1ccc(OP(=O)(Oc2ccc(C)cc2)Oc2ccc(C)cc2)cc1 (tested in a mixture with another compound)	20 µM (active)	–
O=S(=O)(c1ccccc1)c1ccccc1	–	inactive
CC(=O)/C=C/c1ccccc1	–	inactive

read-out: Monokine induced gamma interferon (MIG), CXCL9 (gene 4283); assay: BSK_SAg_MIG: BioMAP Diversity Plus: SAg Assay for Monokine induced gamma interferon (MIG) Biomarker Activity (AID 2283092); settings: primary human HUVEC with PBMC; actives raise or lower the signal
Outline: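 ELISA readout of MIG/CXCL9; primary human umbilical vein endothelial cells co-cultured with peripheral blood mononuclear cells; 24 h post-dose; gain/loss fit vs DMSO baseline.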

SMILES	AC50	outcome
O=C1C(Cl)=C(Cl)C(=O)C(Cl)=C1Cl	36.2 µM (active)	–
N#CCCCCC#N	–	inactive
COCC(=O)N(c1c(C)cccc1C)N1CCOC1=O	–	inactive
CC(C)CCCCCCCOP(=O)(Oc1ccccc1)Oc1ccccc1	35 µM (active)	–
C=CCN(CC=C)C(=O)C(Cl)Cl	–	inactive
c1ccc(Nc2ccc3ccccc3c2)cc1	–	inactive
Cc1ccc(OP(=O)(Oc2ccc(C)cc2)Oc2ccc(C)cc2)cc1 (tested in a mixture with another compound)	–	inactive
O=S(=O)(c1ccccc1)c1ccccc1	–	inactive
CC(=O)/C=C/c1ccccc1	–	inactive
